{
  "source": "PubChem BioAssay (Tox21)",
  "note": "Results filed as inconclusive are left out. Calls of active or inactive are those of the source. Calls follow the shape of the dose curve; as a rule, active = well fitted activation curve with a large enough effect in the repeat runs; inconclusive = weak or mixed curves; inactive = no such curve, though single readings can be large or run the other way. % is scaled to controls: 0 for no effect and ±100 for the full control effect; potency is read from the fitted curve at half-maximal effect.",
  "data": [
    {"molecular_target": "Nuclear receptor subfamily 1 group I member 2 (Rattus norvegicus) (UniProt Q9R1A7)", "sequence (Q9R1A7 whole entry, looked up)": "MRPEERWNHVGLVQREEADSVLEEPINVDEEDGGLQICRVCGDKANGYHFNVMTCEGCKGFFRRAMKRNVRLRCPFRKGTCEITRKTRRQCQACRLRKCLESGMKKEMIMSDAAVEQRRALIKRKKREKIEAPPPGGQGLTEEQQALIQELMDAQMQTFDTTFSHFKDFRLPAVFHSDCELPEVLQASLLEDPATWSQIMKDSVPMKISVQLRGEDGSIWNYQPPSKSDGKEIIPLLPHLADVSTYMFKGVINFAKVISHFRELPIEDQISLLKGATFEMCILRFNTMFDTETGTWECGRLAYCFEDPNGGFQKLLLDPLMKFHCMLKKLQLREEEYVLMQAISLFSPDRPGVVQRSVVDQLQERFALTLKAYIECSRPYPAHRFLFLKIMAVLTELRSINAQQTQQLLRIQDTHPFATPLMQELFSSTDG", "experiment": "Rat pregnane X receptor (rPXR) activation by small molecules, qHTS assay (AID 1346983); also: nearly all actives have a fitted effect of over 20% in size", "details": "rPXR luciferase reporter cells, One-Glo luminescence, 24 h; max activation: stronger effect = higher value", "summary_of_the_method": "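Luminescent readout (One-Glo luciferase, 30 min room temperature) followed 24 hr compound treatment at 37 C of rPXR cells plated 2,000 per well and preincubated 5hr; qHTS format with compounds delivered in DMSO.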", "values": [
      {"smiles": "FC(F)(F)C(F)(F)C(F)(F)C(F)(F)C(F)(F)C(F)(F)F", "max activation": "-1.09% (inactive)"},
      {"smiles": "O=C(OC[C@H]1O[C@](O)(COC(=O)c2cccnc2)[C@@H](OC(=O)c2cccnc2)[C@@H]1OC(=O)c1cccnc1)c1cccnc1", "max activation": "1.1% (inactive)"},
      {"smiles": "CCC(Cc1c(I)cc(I)c(O)c1I)C(=O)O", "note": "(stereo unspecified)", "max activation": "-2.63% (inactive)"},
      {"smiles": "CCCCCCCCCCCCOCCCN", "max activation": "-3.73% (inactive)"},
      {"smiles": "C=CCOc1ccc(CC(=O)O)cc1Cl", "max activation": "-5.29% (inactive)"},
      {"smiles": "O=P(O)(O)OC[C@H]1O[C@](O)(COP(=O)(O)O)[C@@H](O)[C@@H]1O", "max activation": "-2.72% (inactive)"},
      {"smiles": "CC(=O)O[C@]1(C(C)=O)CC[C@H]2[C@@H]3CCC4=CC(=O)CC[C@]4(C)[C@@]3(F)[C@@H](O)C[C@@]21C", "Potency": "3.55 µM (active)"},
      {"smiles": "CCN(CC)CCC(=O)N1c2ccccc2Sc2ccc(C(F)(F)F)cc21", "max activation": "-1.59% (inactive)"},
      {"smiles": "CCCCC(=O)N(Cc1ccc(-c2ccccc2-c2nn[nH]n2)cc1)[C@@H](C(=O)O)C(C)C", "max activation": "-1.58% (inactive)"},
      {"smiles": "CN=C1C=CC(=C(c2ccc(N(C)C)cc2)c2ccc(N(C)C)cc2)C=C1", "max activation": "-26% (inactive)"},
      {"smiles": "CCCCCCCCCCCC(=O)N(CCO)CCO", "max activation": "-2.62% (inactive)"},
      {"smiles": "O=C(O)c1cc(N=Nc2ccc(O)c(C(=O)O)c2)ccc1O", "max activation": "-4.04% (inactive)"}
    ]},
    {"molecular_target": "Nuclear receptor subfamily 1 group I member 2 (Homo sapiens) (UniProt O75469)", "experiment": "CYP3A4 induction through human pregnane X receptor (PXR) by small molecules, qHTS assay (AID 1346984); also: nearly all actives have a fitted effect of over 40% in size", "details": "DPX-2 HepG2 PXR, CYP3A4-luciferin luminescence, 24 h; series mostly up to 46.1 µM; activation: at the top concentration", "summary_of_the_method": "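Cells (DPX-2; HepG2 with PXR element plus CYP3A4-promoter luciferase) settled 5hr, then were treated 24hr at 37C. A 3hr, 3uM-final Luciferin-IPA step preceded luminescence measurement with One-Glo.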", "values": [
      {"smiles": "O=C(O)c1nc(=O)[nH]c(=O)[nH]1", "activation": "9.54% (inactive)"},
      {"smiles": "CC(=O)N=c1sc(S(N)(=O)=O)nn1C", "activation": "-5.75% [at 20.6 µM] (inactive)"},
      {"smiles": "C[N@+]12CCCC[C@@H]1CCC(=C(c1cccs1)c1cccs1)C2", "activation": "7.41% (inactive)"},
      {"smiles": "CC[C@@]1(O)C[C@H](O[C@H]2C[C@H](N(C)C)[C@H](O[C@H]3C[C@H](O)[C@H](O[C@H]4CCC(=O)[C@H](C)O4)[C@H](C)O3)[C@H](C)O2)c2c(cc3c(c2O)C(=O)c2c(O)cccc2C3=O)[C@H]1C(=O)OC", "activation": "-22.8% (inactive)"},
      {"smiles": "C/C1=C2N=C(/C=C3N=C(/C(C)=C4\\[N-][C@@](C)([C@@H]5N=C1[C@](C)(CCC(=O)NCC(C)OP(=O)(O)O[C@H]1[C@@H](O)[C@@H](n6cnc7cc(C)c(C)cc76)O[C@@H]1CO)[C@H]5CC(N)=O)[C@@](C)(CC(N)=O)[C@@H]4CCC(N)=O)[C@@](C)(CC(N)=O)[C@@H]\\3CCC(N)=O)C(C)(C)[C@@H]/2CCC(N)=O.CC(=O)O.[Co]", "note": "(stereo partly specified)", "activation": "-4.82% (inactive)"},
      {"smiles": "CC1(C)S[C@@H]2[C@H](NC(=O)C(C(=O)O)c3ccsc3)C(=O)N2[C@H]1C(=O)O", "note": "(stereo partly specified)", "activation": "7.43% (inactive)"},
      {"smiles": "CCCCC/C=C\\CCC(=O)N[C@H]1[C@H](Oc2c3cc4cc2Oc2ccc(cc2Cl)[C@@H](O[C@@H]2O[C@H](CO)[C@@H](O)[C@H](O)[C@H]2NC(C)=O)[C@@H]2NC(=O)[C@H](NC(=O)[C@@H]4NC(=O)[C@H]4NC(=O)[C@@H](Cc5ccc(c(Cl)c5)O3)NC(=O)[C@H](N)c3ccc(O)c(c3)Oc3cc(O)cc4c3)c3ccc(O)c(c3)-c3c(O[C@H]4O[C@H](CO)[C@@H](O)[C@H](O)[C@@H]4O)cc(O)cc3[C@@H](C(=O)O)NC2=O)O[C@H](CO)[C@@H](O)[C@@H]1O", "activation": "-2.72% [at 20.6 µM] (inactive)"},
      {"smiles": "O=C(O)C1=C(CSc2nnnn2CS(=O)(=O)O)CS[C@@H]2[C@H](NC(=O)[C@H](O)c3ccccc3)C(=O)N12", "activation": "-0.136% (inactive)"},
      {"smiles": "CCOc1ccc(N=Nc2ccc(N)cc2N)cc1", "activation": "-19.7% (inactive)"},
      {"smiles": "O=C(O)[C@H]1/C(=C/CO)O[C@@H]2CC(=O)N21", "activation": "-9.92% (inactive)"},
      {"smiles": "CNCC(O)c1ccc(OC(=O)C(C)(C)C)c(OC(=O)C(C)(C)C)c1", "note": "(stereo unspecified)", "activation": "9.42% [at 20.6 µM] (inactive)"},
      {"smiles": "COc1cc(-c2ccc(-[n+]3nc(-c4ccccc4)nn3-c3ccc([N+](=O)[O-])cc3)c(OC)c2)ccc1-[n+]1nc(-c2ccccc2)nn1-c1ccc([N+](=O)[O-])cc1", "activation": "-10.3% (inactive)"},
      {"smiles": "CCOC(=O)O[C@]1(C(=O)COC(=O)CC)CC[C@H]2[C@@H]3CCC4=CC(=O)C=C[C@]4(C)[C@H]3[C@@H](O)C[C@@]21C", "activation": "11.8% [at 20.6 µM] (inactive)"},
      {"smiles": "CC[C@H](C)[C@@H]1NC(=O)[C@H](Cc2ccc(O)cc2)NC(=O)[C@@H](N)CSSC[C@@H](C(=O)N2CCC[C@H]2C(=O)N[C@@H](CC(C)C)C(=O)NCC(N)=O)NC(=O)[C@H](CC(N)=O)NC(=O)[C@H](CCC(N)=O)NC1=O", "activation": "-1.98% (inactive)"},
      {"smiles": "NS(=O)(=O)c1cc2c(cc1Cl)NC(Cc1ccccc1)NS2(=O)=O", "note": "(stereo unspecified)", "activation": "-0.644% (inactive)"},
      {"smiles": "C[N+]1(C)[C@@H]2CC(OC(=O)C(O)(c3cccs3)c3cccs3)C[C@H]1[C@@H]1O[C@@H]12", "note": "(stereo partly specified)", "activation": "-1.42% (inactive)"},
      {"smiles": "CC(C)[C@@H]1CC[C@@H](C)C[C@H]1OC(=O)c1ccccc1O", "activation": "-0.64% (inactive)"},
      {"smiles": "CC(C)[C@@H](N)C(=O)O", "activation": "-2.35% (inactive)"},
      {"smiles": "CC(C)(C)CC(C)(C)c1cc(Cc2cc(C(C)(C)CC(C)(C)C)cc(-n3nc4ccccc4n3)c2O)c(O)c(-n2nc3ccccc3n2)c1", "activation": "-8.59% (inactive)"},
      {"smiles": "COc1ccc(C[C@H](C)NC[C@@H](O)c2ccc(O)c(NC=O)c2)cc1", "activation": "-3.18% (inactive)"},
      {"smiles": "CCCCCCCCCCCCCCCC(=O)OCC(COC(=O)CCCCCCCCCCCCCCC)OC(=O)CCCCCCCCCCCCCCC", "activation": "-2.73% (inactive)"},
      {"smiles": "CCOC(=O)[C@H](CS)NCCN[C@@H](CS)C(=O)OCC", "activation": "-7.45% (inactive)"},
      {"smiles": "CCN(CC)CCOCCOC(=O)C(CC)(CC)c1ccccc1", "Potency": "31.6 µM (active)"},
      {"smiles": "CC(=O)N(CC(C)C(=O)O)c1c(I)cc(I)c(N)c1I", "note": "(stereo unspecified)", "activation": "20.4% [at 20.6 µM] (inactive)"},
      {"smiles": "O=C(O)c1ccc(NC(=O)[C@H](Cc2ccc(O)cc2)NC(=O)c2ccccc2)cc1", "activation": "-16.9% (inactive)"},
      {"smiles": "Clc1cc(Cl)c(OCC#CI)cc1Cl", "activation": "-12.8% (inactive)"},
      {"smiles": "CC(=O)Nc1ccc(OC(=O)c2ccccc2O)cc1", "activation": "-2.3% (inactive)"},
      {"smiles": "FC(F)(F)C(F)(F)C(F)(F)C(F)(F)C(F)(F)C(F)(F)F", "activation": "-4.44% (inactive)"},
      {"smiles": "O=C(OC[C@H]1O[C@](O)(COC(=O)c2cccnc2)[C@@H](OC(=O)c2cccnc2)[C@@H]1OC(=O)c1cccnc1)c1cccnc1", "activation": "-5.35% (inactive)"},
      {"smiles": "CCC(Cc1c(I)cc(I)c(O)c1I)C(=O)O", "note": "(stereo unspecified)", "activation": "13.3% (inactive)"},
      {"smiles": "CCCCCCCCCCCCOCCCN", "activation": "-9.19% (inactive)"},
      {"smiles": "C=CCOc1ccc(CC(=O)O)cc1Cl", "activation": "-4.92% (inactive)"},
      {"smiles": "O=P(O)(O)OC[C@H]1O[C@](O)(COP(=O)(O)O)[C@@H](O)[C@@H]1O", "activation": "1.27% (inactive)"},
      {"smiles": "CC(=O)O[C@]1(C(C)=O)CC[C@H]2[C@@H]3CCC4=CC(=O)CC[C@]4(C)[C@@]3(F)[C@@H](O)C[C@@]21C", "activation": "-9% (inactive)"},
      {"smiles": "CCN(CC)CCC(=O)N1c2ccccc2Sc2ccc(C(F)(F)F)cc21", "Potency": "1 µM (active)"},
      {"smiles": "CCCCC(=O)N(Cc1ccc(-c2ccccc2-c2nn[nH]n2)cc1)[C@@H](C(=O)O)C(C)C", "activation": "-0.774% (inactive)"},
      {"smiles": "CN=C1C=CC(=C(c2ccc(N(C)C)cc2)c2ccc(N(C)C)cc2)C=C1", "activation": "-40.3% (inactive)"},
      {"smiles": "CCCCCCCCCCCC(=O)N(CCO)CCO", "activation": "-2.5% (inactive)"},
      {"smiles": "O=C(O)c1cc(N=Nc2ccc(O)c(C(=O)O)c2)ccc1O", "activation": "-8.08% (inactive)"}
    ]}
  ]
}
